Active and inactive are the calls of the source. Rule for the calls: active = hit-call score of the fitted dose curve at least 0.9, where 1 is the maximum; inactive = score below 0.9.
assay: CEETOX_H295R_11DCORT_noMTC: CeeTox H295R High-throughput Steroidogenesis Assay for 11-Deoxycortisol (11DCORT), maximum tolerated concentration (MTC) filtered results only (AID 2283911); settings: actives raise or lower the signal
Outline: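 Forskolin-primed (10 uM, 48 h) H295R adrenal cells are dosed for 48 h at 0.1% DMSO; medium 11-deoxycortisol is quantified by LC-MS/MS against a 7-point standard curve, with activity fitted in both directions versus DMSO.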

SMILES	AC50	outcome
NC(=Nc1ccccc1)Nc1ccccc1	82.8 µM (active)	–
C=CCc1ccc(OC)c(OC)c1	–	inactive
O=C(Oc1ccccc1)c1cccc(C(=O)Oc2ccccc2)c1	–	inactive
Nc1nc(=S)c2[nH]cnc2[nH]1	44.7 µM (active)	–

assay: CEETOX_H295R_OHPREG_noMTC: CeeTox H295R High-throughput Steroidogenesis Assay for OH-Pregnenolone (OHPREG), maximum tolerated concentration (MTC) filtered results only (AID 2283912); settings: actives raise or lower the signal
Outline: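 Readout is HPLC-MS/MS quantification of 17alpha-hydroxypregnenolone released by forskolin-stimulated H295R cells over 48 h of chemical exposure, DMSO as baseline.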

SMILES	outcome	AC50
NC(=Nc1ccccc1)Nc1ccccc1	inactive	–
C=CCc1ccc(OC)c(OC)c1	inactive	–
O=C(Oc1ccccc1)c1cccc(C(=O)Oc2ccccc2)c1	inactive	–
Nc1nc(=S)c2[nH]cnc2[nH]1	–	72.9 µM (active)

assay: CEETOX_H295R_OHPROG_noMTC: CeeTox H295R High-throughput Steroidogenesis Assay for OH-Progesterone (OHPROG), maximum tolerated concentration (MTC) filtered results only (AID 2283914); settings: actives raise or lower the signal
Description: CEETOX_H295R is a cell-based, multiplexed-readout assay that uses H295R, a human adrenal gland cell line, with measurements taken at 48 hours after chemical dosing in a 96-well plate.CEETOX_H295R_OHPROG_noMTC is one of 12 assay component(s) measured or calculated from the CEETOX_H295R assay (11 hormones and 1 viability assay). It is designed to make measurements of hormone induction, a form of inducible reporter, as detected with absorbance signals by HPLC-MS-MS technology. The concentrations for these components have not been pre-filtered for the maximum tolerated concentration (MTC) based on the MTT assay (_noMTC).Data from the assay component CEETOX_H295R_OHPROG_noMTC was analyzed into 1 assay endpoint. This assay endpoint, CEETOX_H295R_OHPROG_noMTC, was analyzed with bidirectional fitting relative to DMSO as the negative control and baseline of activity. Using a type of inducible reporter, gain or loss-of-signal activity using HPLC-MS-MS was used to understand synthesis of 17alpha-hydroxyprogesterone in H295R cell line at 48hr of chemical exposure, without filtering concentrations for maximum tolerated concentration (MTC). To generalize the intended target to other relatable targets, this assay endpoint is annotated to the steroid hormone intended target family, where the subfamily is progestagens.
Cell culture and media preparation procedures were conducted in accordance with OECD Test No. 456 guidelines, with minor modifications. H295R cells (ATCC CRL-2128) were expanded for 5 passages and frozen in batches in liquid nitrogen. […] For steroid quantification, media samples were shipped to OpAns, LLC (Durham, NC) on dry ice, and samples were thawed to room temperature prior to liquid-liquid extraction. […] Steroid hormones were separated by HPLC, eluted using a reverse phase C18 gradient with electrospray positive ionization, followed by quantification by tandem mass spectrometry (MS/MS). Data were acquired on a MassHunter Workstation Acquisition version B03.01 (Agilent Technologies, Inc.) and processed using MassHunter Quantitative Analysis for QQQ. Accuracy was determined for each hormone analyte from 3 standards to determine upper and lower limits of quantification (ULOQ and LLOQ, respectively) using a 7-point standard curve. Precision and accuracy of the extraction and quantification methods were calculated as the percent relative standard deviation (%RSD) of the spiked standards and percent spiked standard recovered, respectively. The goal was to achieve 100% accuracy (i.e., recover all spiked-in standard at quantification with minimal loss during run time) and good precision (i.e., have %RSD <15% to ensure reproducibility). Test medium was removed following chemical exposure, and cell viability was evaluated in the same wells by MTT. […]

SMILES	outcome	AC50
NC(=Nc1ccccc1)Nc1ccccc1	inactive	–
C=CCc1ccc(OC)c(OC)c1	inactive	–
O=C(Oc1ccccc1)c1cccc(C(=O)Oc2ccccc2)c1	inactive	–
Nc1nc(=S)c2[nH]cnc2[nH]1	–	74.3 µM (active)

assay: CEETOX_H295R_CORTISOL_noMTC: CeeTox H295R High-throughput Steroidogenesis Assay for Cortisol, maximum tolerated concentration (MTC) filtered results only (AID 2283916); settings: actives raise or lower the signal
Outline: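 H295R adrenal cells were pre-stimulated 48 h with 10 uM forskolin, then exposed 48 h to test chemical in 0.1% DMSO. Medium cortisol was measured by MTBE extraction and HPLC-MS/MS; bidirectional fit versus DMSO, concentrations not MTC-filtered.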

SMILES	AC50	outcome
NC(=Nc1ccccc1)Nc1ccccc1	44.4 µM (active)	–
C=CCc1ccc(OC)c(OC)c1	–	inactive
O=C(Oc1ccccc1)c1cccc(C(=O)Oc2ccccc2)c1	–	inactive
Nc1nc(=S)c2[nH]cnc2[nH]1	37 µM (active)	–

— PubChem BioAssay (EPA / NIEHS)
